Results published in PubChem BioAssay AID1159580 (chemical genetic matrix, 2015).
Out of some 5,500 compounds screened, about 2,000 (36%) were called active. Inconclusive results (about 18%) are left out. This is one part of the list. Unmarked numbers belong to inactive results. Rule as the data show it: active = normalized growth mostly below about 0.91 (no sharp cut-off); inconclusive = no clear call, values can overlap the other calls; inactive = mostly above about 0.92.

Assay: chemical genetic growth profiling, strain panel (AID 1159580);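 also: tested at 20 µM; growth read once vehicle control cultures reached saturation at 30 °C; 1 = growth at the plate median or of vehicle wells; lower values mean less growth of the strain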
Conditions: S. cerevisiae deletion strains, growth OD
[1] = locus YAR019C, strain CDC15, active compounds read low
[2] = locus YBL105C, strain PKC1, active compounds read low
[3] = locus YBR135W, strain CKS1, active compounds read low
[4] = locus YBR136W, strain MEC1, active compounds read low
[5] = locus YBR160W, strain CDC28, active compounds read low
[6] = locus YDL017W, strain CDC7, active compounds read low
[7] = locus YDL028C, strain MPS1, active compounds read low
[8] = locus YDL101C, strain DUN1, active compounds read low
[9] = locus YDL108W, strain KIN28, active compounds read low
[10] = locus YDL132W, strain cdc53, active compounds read low
[11] = locus YDL214C, strain PRR2, active compounds read low
[12] = locus YDR052C, strain DBF4, active compounds read low
[13] = locus YDR054C, strain cdc34, active compounds read low
[14] = locus YDR226W, strain ADK1, active compounds read low
[15] = locus YDR477W, strain SNF1, active compounds read low
[16] = locus YER123W, strain YCK3, active compounds read low
[17] = locus YER133W, strain GLC7, active compounds read low
[18] = locus YFL009W, strain cdc4, active compounds read low
[19] = locus YFL029C, strain CAK1, active compounds read low
[20] = locus YFR003C, strain YPI1, active compounds read low
[21] = locus YFR019W, strain FAB1, active compounds read low
[22] = locus YFR028C, strain CDC14, active compounds read low
[23] = locus YGR040W, strain KSS1, active compounds read low
[24] = locus YGR052W, strain FMP48, active compounds read low
[25] = locus YGR092W, strain DBF2, active compounds read low
[26] = locus YHR030C, strain SLT2, active compounds read low
[27] = locus YHR079C, strain IRE1, active compounds read low
[28] = locus YHR082C, strain KSP1, active compounds read low
[29] = locus YHR205W, strain SCH9, active compounds read low
[30] = locus YIL147C, strain SLN1, active compounds read low
[31] = locus YJL095W, strain BCK1, active compounds read low
[32] = locus YJL128C, strain PBS2, active compounds read low
[33] = locus YJL157C, strain FAR1, active compounds read low
[34] = locus YJR016C, strain ILV3, active compounds read low
[35] = locus YJR066W, strain TOR1 (second series), active compounds read low
[36] = locus YJR066W, strain TOR1, active compounds read low
[37] = locus YKL048C, strain ELM1, active compounds read low
[38] = locus YKL067W, strain YNK1, active compounds read low
[39] = locus YKL101W, strain HSL1, active compounds read low
[40] = locus YKL193C, strain SDS22, active compounds read low
[41] = locus YKL203C, strain TOR2, active compounds read low
[42] = locus YLR113W, strain HOG1, active compounds read low
[43] = locus YLR133W, strain CKI1, active compounds read low
[44] = locus YLR403W, strain SFP1, active compounds read low
[45] = locus YML070W, strain DAK1, active compounds read low
[46] = locus YMR001C, strain CDC5, active compounds read low
[47] = locus YMR205C, strain PFK2 (second series), active compounds read low
[48] = locus YMR277W, strain FCP1, active compounds read low
[49] = locus YNL006W, strain LST8, active compounds read low
[50] = locus YNL020C, strain ARK1, active compounds read low
[51] = locus YNL161W, strain CBK1, active compounds read low
[52] = locus YNL183C, strain NPR1, active compounds read low
[53] = locus YNL207W, strain RIO2, active compounds read low
[54] = locus YNL222W, strain SSU72, active compounds read low
[55] = locus YNL307C, strain MCK1 (second series), active compounds read low
[56] = locus YOL078W, strain AVO1, active compounds read low
[57] = locus YOL136C, strain PFK27, active compounds read low
[58] = locus YOR061W, strain CKA2, active compounds read low
[59] = locus YOR119C, strain RIO1, active compounds read low
[60] = locus YOR231W, strain MKK1, active compounds read low
[61] = locus YOR329C, strain SCD5, active compounds read low
[62] = locus YPL031C, strain PHO85, active compounds read low
[63] = locus YPL153C, strain RAD53, active compounds read low
[64] = locus YPL204W, strain HRR25, active compounds read low
[65] = locus YPL209C, strain IPL1, active compounds read low
[66] = locus YPL256C, strain CLN2, active compounds read low
[67] = locus YPR025C, strain CCL1, active compounds read low
[68] = locus YPR106W, strain ISR1, active compounds read low
[69] = locus YPR111W, strain DBF20, active compounds read low
[70] = strain NNK1, active compounds read low
[71] = strain TSCII, active compounds read low

`CC(=O)Oc1cc(C(C)C)c(OCCN(C)C)cc1C` gave a normalized growth (locus YAL040C, strain CLN3, active compounds read low) of 1.01, a normalized growth (locus YCL061C, strain MRC1 (second series), active compounds read low) of 1.01 and a normalized growth (locus YDR150W, strain NUM1, active compounds read low) of 1. It also gave a normalized growth (locus YDR363W, strain ESC2, active compounds read low) of 1.01, a normalized growth (locus YER002W, strain NOP16, active compounds read low) of 1.03 and a normalized growth (locus YNL175C, strain NOP13, active compounds read low) of 1.01. The normalized growth (locus YNL197C, strain WHI3, active compounds read low) was 1.01, the normalized growth (locus YNL224C, strain SQS1, active compounds read low) was 1 and the normalized growth (locus YOR083W, strain WHI5 (second series), active compounds read low) was 1.01. It also gave a normalized growth (locus YPL055C, strain LGE1, active compounds read low) of 1.01.

With `CCC(C)Cn1c(Sc2ncc([N+](=O)[O-])s2)n[nH]c1=O` (configuration not stated) the normalized growth [1] was 0.853 (active), the normalized growth [2] was 0.893 (active) and the normalized growth [3] was 0.867 (active). For the same compound, the normalized growth [4] was 0.888 (active), the normalized growth [5] was 0.894 (active) and the normalized growth [6] was 0.895 (active). For the same compound, the normalized growth [7] was 0.895, the normalized growth [8] was 0.932 and the normalized growth [9] was 0.878 (active). The normalized growth [10] was 0.849 (active), the normalized growth [11] was 0.794 and the normalized growth [12] was 0.93. The normalized growth [13] was 0.825 (active), the normalized growth [14] was 0.884 (active) and the normalized growth [15] was 0.711. The normalized growth [16] was 0.649, the normalized growth [17] was 0.69 (active) and the normalized growth [18] was 0.844 (active). The normalized growth [19] was 0.848 (active), the normalized growth [20] was 0.901 (active) and the normalized growth [21] was 0.838. For the same compound, the normalized growth [22] was 0.888 (active), the normalized growth [23] was 0.751 and the normalized growth [24] was 0.776. The normalized growth [25] was 0.469 (active), the normalized growth [26] was 0.772 (active) and the normalized growth [27] was 0.657. For the same compound, the normalized growth [28] was 0.926, the normalized growth [29] was 0.806 and the normalized growth [30] was 0.896. For the same compound, the normalized growth [31] was 0.651, the normalized growth [32] was 0.938 and the normalized growth [33] was 0.763. For the same compound, the normalized growth [34] was 0.877 (active), the normalized growth [35] was 0.492 (active) and the normalized growth [36] was 0.778. The normalized growth [37] was 0.963, the normalized growth [38] was 0.792 and the normalized growth [39] was 0.838. The normalized growth [40] was 0.849 (active), the normalized growth [41] was 0.795 and the normalized growth [42] was 0.598 (active). For the same compound, the normalized growth [43] was 0.805, the normalized growth [44] was 0.56 (active) and the normalized growth [45] was 0.759. For the same compound, the normalized growth [46] was 0.88 (active), the normalized growth [47] was 0.844 and the normalized growth [48] was 0.846 (active). For the same compound, the normalized growth [49] was 0.894 (active), the normalized growth [50] was 0.826 and the normalized growth [51] was 0.875 (active). The normalized growth [52] was 0.652, the normalized growth [53] was 0.867 (active) and the normalized growth [54] was 0.865 (active). The normalized growth [55] was 0.714, the normalized growth [56] was 0.856 (active) and the normalized growth [57] was 0.766. It also gave a normalized growth [58] of 0.85, a normalized growth [59] of 0.735 and a normalized growth [60] of 0.722. The normalized growth [61] was 0.908, the normalized growth [62] was 0.674 and the normalized growth [63] was 0.657 (active). For the same compound, the normalized growth [64] was 0.683, the normalized growth [65] was 0.891 (active) and the normalized growth [66] was 0.695 (active). For the same compound, the normalized growth [67] was 0.888 (active), the normalized growth [68] was 0.943 and the normalized growth [69] was 0.938. For the same compound, the normalized growth [70] was 0.932 and the normalized growth [71] was 0.85 (active).

`CCn1nc(C)cc1-c1nnc(Sc2ncc([N+](=O)[O-])s2)n1C` showed a normalized growth [1] of 0.964, a normalized growth [2] of 0.968 and a normalized growth [3] of 0.967. The normalized growth [4] was 0.962, the normalized growth [5] was 0.956 and the normalized growth [6] was 0.974. It also gave a normalized growth [7] of 0.961, a normalized growth [8] of 0.983 and a normalized growth [9] of 0.945. For the same compound, the normalized growth [10] was 0.966, the normalized growth [11] was 0.981 and the normalized growth [12] was 0.988. It also gave a normalized growth [13] of 0.975, a normalized growth [14] of 0.959 and a normalized growth [15] of 0.95. The normalized growth [16] was 0.93, the normalized growth [17] was 0.995 and the normalized growth [18] was 0.958. The normalized growth [19] was 0.954, the normalized growth [20] was 0.971 and the normalized growth [21] was 0.974. For the same compound, the normalized growth [22] was 0.968, the normalized growth [23] was 0.954 and the normalized growth [24] was 1.02. It also gave a normalized growth [25] of 0.92, a normalized growth [26] of 1.03 and a normalized growth [27] of 0.963. The normalized growth [28] was 1.01, the normalized growth [29] was 0.956 and the normalized growth [30] was 0.967. The normalized growth [31] was 0.933, the normalized growth [32] was 0.94 and the normalized growth [33] was 0.957. It also gave a normalized growth [34] of 0.967, a normalized growth [35] of 0.971 and a normalized growth [36] of 0.921. For the same compound, the normalized growth [37] was 0.99, the normalized growth [38] was 1 and the normalized growth [39] was 0.985. The normalized growth [40] was 0.962, the normalized growth [41] was 1.07 and the normalized growth [42] was 0.971. It also gave a normalized growth [43] of 0.958, a normalized growth [44] of 0.959 and a normalized growth [45] of 0.959. The normalized growth [46] was 0.961, the normalized growth [47] was 0.996 and the normalized growth [48] was 0.95. The normalized growth [49] was 0.967, the normalized growth [50] was 0.968 and the normalized growth [51] was 0.975. The normalized growth [52] was 1.04, the normalized growth [53] was 0.985 and the normalized growth [54] was 0.951. It also gave a normalized growth [55] of 0.945, a normalized growth [56] of 0.965 and a normalized growth [57] of 0.955. It also gave a normalized growth [58] of 0.98, a normalized growth [59] of 1.05 and a normalized growth [60] of 0.927. For the same compound, the normalized growth [61] was 0.975, the normalized growth [62] was 0.968 and the normalized growth [63] was 0.96. It also gave a normalized growth [64] of 0.965, a normalized growth [65] of 0.974 and a normalized growth [66] of 0.984. For the same compound, the normalized growth [67] was 0.965, the normalized growth [68] was 0.96 and the normalized growth [69] was 0.978. It also gave a normalized growth [70] of 0.984 and a normalized growth [71] of 0.963.
